Reference: PubChem BioAssay
Records with an inconclusive call do not appear. Calls of active or inactive are those of the source.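 The calls were made as follows, unless noted: active = aptamer binding inhibition above 30%, about 3 SD of noise from non-fluorescent compounds; inactive = inhibition at or below 30%.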

Experiments:
[1] = rapamycin-like changes in RPL19A-GFP expression – cell-based, S. cerevisiae, multiplex flow cytometry, primary screen (AID 1862; in the data active = percent of DMSO control GFP below about 86%;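 also: lower values mimic rapamycin by blocking the RPL19A rise seen in DMSO cells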); conditions: S. cerevisiae RPL19A-GFP strain, flow cytometry fluorescence, 3 h; at 10 µM; stronger effect = lower value
[2] = TOR pathway RTG branch CIT2 reporter changes – S. cerevisiae, GFP fusion, multiplex flow cytometry, primary screen (AID 1870;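 active = percent response above a set limit, the screen-wide mean plus 3 SD, cut at about 130% in these data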;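 also: barcoded CIT2-GFP strain pooled with four other GFP strains with rapamycin as positive control; median GFP fluorescence per well over plate mean of DMSO wells so 100% = DMSO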); conditions: S. cerevisiae CIT2-GFP expression, 3 h, at 10 µM, stronger effect = higher value
[3] = TOR pathway LAP4-GFP level changes – S. cerevisiae, multiplex flow cytometry, primary screen (AID 1873;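 active = GFP signal, as percent of the solvent control, above the screen mean plus 3 SD, about 149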); conditions: S. cerevisiae LAP4-GFP expression, 3 h, at 10 µM, stronger effect = higher value
[4] = yeast AGP1-GFP level changes, GLN3 branch – cell-based, multiplex flow cytometry, S. cerevisiae, primary screen (AID 1887;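 active = GFP signal above the screen-wide mean plus 3 SD, that is over about 124.5% of the solvent control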;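 also: AGP1-GFP fusion strain of S. cerevisiae within a five-strain barcoded multiplex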); conditions: 3 h, at 10 µM, stronger effect = higher value
[5] = reduced mouse 2C T cell binding to pMHC/ICAM-1 vesicles – MLPCN validation set, flow cytometry, LFA-1/ICAM-1 modulator project, pilot screen (AID 2523;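 active = response below a set limit, under 55% cells CD8-positive and vesicle-bound, and CD8 cells' 90th-percentile brightness under 279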;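 as to vesicle binding response: mean PE anti-B7-1 fluorescence of CD8+ cells relative to row control; 100% = QL9-loaded vesicles with DMSO vehicle in the same plate row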); conditions: 2C mouse CD8+ T cells, at 7 µM, stronger effect = lower value; double positive events: measured here: CD8+/vesicle+ event percentage
[6] = target: Integrin beta-1 (Homo sapiens) + Integrin alpha-4 (Homo sapiens) (UniProt P13612+P05556); test: alpha4beta1 integrin LIBS antibody binding reduction – U937 cells, HUTS-21 mAb, flow cytometry, validation set, VLA-4 allosteric modulator project, pilot screen (AID 2674;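 active = inhibition above 50%, about 3 SD of the validation set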;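 also: antibody binding induced by the VLA-4 ligand LDV present at three times its Kd; 0% = LDV ligand with antibody and no compound and 100% = antibody without LDV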); conditions: HUTS-21 LIBS mAb binding, at 6.7 µM, stronger effect = higher value, binding induced by LDV ligand
[7] = calorie-restriction mimetic ROS inhibitors, yeast – validation compound set, pilot screen (AID 2706;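 active = superoxide response below 65% of plate, a cut near 3 SD across the whole screen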;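 also: yeast exposed to compound for one week at 30 degrees C before staining; 100% = mean of all compound wells on the same plate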); conditions: S. cerevisiae aging, superoxide DHE fluorescence; at 10 µM, stronger effect = lower value
[8] = target: Beta-adrenergic receptor kinase 1 (Homo sapiens) (UniProt P25098); test: GRK2 binders displacing RNA aptamer, biochemical, validation, human GRK2, bead flow cytometry (AID 488806); conditions: bead-bound GRK2, FAM-aptamer displacement, at 10 µM, stronger effect = higher value
[9] = target: Beta-2 adrenergic receptor (Homo sapiens) (UniProt P07550); test: agonist-induced loss of surface beta2AR – cell-based, FAP fluorogen, flow cytometry, validation set, pilot screen (AID 504459;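 active = percent response above 42, roughly 3 SD of non-fluorescent test compounds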;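 also: agonist-driven loss of surface beta2AR via internalization measured by FAP dye flow cytometry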); conditions: Am2.2-beta2AR cells, at 10 µM, stronger effect = higher value
[10] = target: AP-2 complex subunit beta (Homo sapiens) (UniProt P63010); test: beta-arrestin/AP2 interaction blockers – biochemical, validation set, GST-AP2 beads, flow cytometry, pilot screen (AID 504541;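 active = inhibition above 54%, about 3 SD of non-fluorescent compounds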;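 also: AP2 carries R879A mutation and is captured from E. coli lysate; bead-bound FITC arrestin peptide fluorescence measuring arrestin peptide binding to AP2; 0% = DMSO wells and 100% = excess unlabeled arrestin peptide control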); conditions: FITC arrestin peptide, at 10 µM, stronger effect = higher value, AP2 beta2 appendage fragment, R879A mutant
[11] = cytosolic pH regulators acting via V-ATPase – S. cerevisiae, pHLuorin, HTS validation (AID 504600; in the data active = response above about 15%;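 also: plate controls were DMSO for no effect and reference compound for full effect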); conditions: V-ATPase proton transport, at 10 µM, stronger effect = higher value
[12] = tested on: anti-desmoglein-3 scFv antibody binding to human DSG3; test: blockers of pathogenic pemphigus antibody–desmoglein-3 binding – biochemical, validation compound set, bead-based, flow cytometry, pilot screen (AID 588368;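 active = binding below the plate cutoff, the plate median minus 3 SD, with a reading above zero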;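 also: signal is the median channel fluorescence of bead-bound GFP antibody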); conditions: Protein G beads, DSG3-Fc, scFv-GFP binding, at 10 µM, stronger effect = lower value
[13] = Nile Red efflux blockade in pump-expressing yeast – validation compound set, multiplex, phenotypic, pilot screen (AID 588506;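 active = efflux inhibition above 0.42, the validation set average plus 4 SD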;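 also: Nile Red retained in cells so higher fluorescence means more efflux inhibition; 0 = negative control wells and 1 = enniatin B 25 µM full block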); conditions: S. cerevisiae pump-expressing triplex, Nile Red efflux flow cytometry; at 10 µM; stronger effect = higher value; the pumps come from Candida albicans
[14] = target: ATP-binding cassette sub-family B member 6 (Homo sapiens) (UniProt Q9NP58); test: blockers of ABCB6-driven porphyrin uptake – K562-ABCB6 cells, flow cytometry, validation set, pilot screen (AID 588550;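 active = inhibition above the screen-wide mean plus 3 SD, about 51%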;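 also: 0% = DMSO wells and 100% = benzethonium chloride 70 µM positive control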); conditions: K562-ABCB6 porphyrin accumulation, 1 h, at 10 µM, stronger effect = higher value
[15] = AML differentiation inducers, ER-HoxA9 marrow cells – cell-based, GFP/MAC1 double positive, flow cytometry, validation set, primary screen (AID 588685;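 active = differentiation response of at least 50%, scaled between solvent and reference control, from cells with both markers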;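 also: compound exposure lasts four days before antibody staining and flow analysis; 0% = DMSO wells and 100% = 5 µM fulvestrant positive control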); conditions: stronger effect = higher value, normalized: vehicle 0, fulvestrant 100
[16] = TOR pathway GLN3 branch reporter MEP2-GFP changes – S. cerevisiae, multiplex flow cytometry, primary screen (AID 1867;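 active = GFP response, as percent of the DMSO control, above the screen-wide mean plus 3 SD, about 139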;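 also: median GFP channel fluorescence of barcode-gated MEP2-GFP cells measured by flow cytometry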); conditions: S. cerevisiae MEP2-GFP strain, 3 h, at 10 µM, stronger effect = higher value, 100% means same as DMSO wells
[17] = hit retest on RPL19A-GFP reporter strain – cell-based, S. cerevisiae, flow cytometry, cherry picks, mother/daughter gates, confirmation (AID 2270;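 active = GFP response below 50% of the DMSO control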); conditions: 3 h, at 10 µM, stronger effect = lower value, 100 = same GFP as DMSO wells
[18] = yeast TOR pathway reporter LAP4-GFP change – cell-based, cherry picks, flow cytometry, mother/daughter gates, confirmation (AID 2271;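 active = GFP response above 150% of the DMSO control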;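 also: ratio of sample to DMSO plate mean so 100% equals DMSO level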); conditions: S. cerevisiae LAP4-GFP strain, 3 h, at 10 µM, stronger effect = higher value, 100 means same as DMSO control
[19] = TOR pathway reporter MEP2-GFP, retest of hits – S. cerevisiae, flow cytometry GFP, cherry picks, confirmation (AID 2272;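 active = GFP response above 150% of the DMSO control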;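 also: ratio of well signal to plate DMSO mean so 100% equals DMSO level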); conditions: S. cerevisiae MEP2-GFP strain, 3 h, at 10 µM, stronger effect = higher value
[20] = TOR pathway CIT2 reporter hit retest – S. cerevisiae, GFP fusion, cherry picks, mother/daughter gates, confirmation (AID 2274;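 active = GFP response above 150% of the DMSO level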); conditions: S. cerevisiae CIT2-GFP strain, flow cytometry, 3 h, at 10 µM, stronger effect = higher value
[21] = measured here: daughter cell gate
[22] = measured here: mother cell gate
[23] = measured here: daughter cell gate response
[24] = measured here: mother cell gate response

Beta-2 adrenergic receptor (Homo sapiens), sequence (P07550 whole entry, looked up): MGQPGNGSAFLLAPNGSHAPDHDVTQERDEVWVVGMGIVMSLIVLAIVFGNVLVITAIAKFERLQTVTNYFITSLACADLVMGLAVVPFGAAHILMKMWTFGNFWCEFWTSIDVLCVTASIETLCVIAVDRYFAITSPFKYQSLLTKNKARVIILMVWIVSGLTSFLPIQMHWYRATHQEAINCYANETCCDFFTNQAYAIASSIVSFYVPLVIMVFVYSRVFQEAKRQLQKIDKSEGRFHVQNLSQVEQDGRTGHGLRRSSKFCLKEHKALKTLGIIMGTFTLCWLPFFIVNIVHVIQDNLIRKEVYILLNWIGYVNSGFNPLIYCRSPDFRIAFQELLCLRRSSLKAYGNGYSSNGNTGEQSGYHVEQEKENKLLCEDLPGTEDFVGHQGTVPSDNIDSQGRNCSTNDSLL
ATP-binding cassette sub-family B member 6 (Homo sapiens), sequence (Q9NP58 whole entry, looked up): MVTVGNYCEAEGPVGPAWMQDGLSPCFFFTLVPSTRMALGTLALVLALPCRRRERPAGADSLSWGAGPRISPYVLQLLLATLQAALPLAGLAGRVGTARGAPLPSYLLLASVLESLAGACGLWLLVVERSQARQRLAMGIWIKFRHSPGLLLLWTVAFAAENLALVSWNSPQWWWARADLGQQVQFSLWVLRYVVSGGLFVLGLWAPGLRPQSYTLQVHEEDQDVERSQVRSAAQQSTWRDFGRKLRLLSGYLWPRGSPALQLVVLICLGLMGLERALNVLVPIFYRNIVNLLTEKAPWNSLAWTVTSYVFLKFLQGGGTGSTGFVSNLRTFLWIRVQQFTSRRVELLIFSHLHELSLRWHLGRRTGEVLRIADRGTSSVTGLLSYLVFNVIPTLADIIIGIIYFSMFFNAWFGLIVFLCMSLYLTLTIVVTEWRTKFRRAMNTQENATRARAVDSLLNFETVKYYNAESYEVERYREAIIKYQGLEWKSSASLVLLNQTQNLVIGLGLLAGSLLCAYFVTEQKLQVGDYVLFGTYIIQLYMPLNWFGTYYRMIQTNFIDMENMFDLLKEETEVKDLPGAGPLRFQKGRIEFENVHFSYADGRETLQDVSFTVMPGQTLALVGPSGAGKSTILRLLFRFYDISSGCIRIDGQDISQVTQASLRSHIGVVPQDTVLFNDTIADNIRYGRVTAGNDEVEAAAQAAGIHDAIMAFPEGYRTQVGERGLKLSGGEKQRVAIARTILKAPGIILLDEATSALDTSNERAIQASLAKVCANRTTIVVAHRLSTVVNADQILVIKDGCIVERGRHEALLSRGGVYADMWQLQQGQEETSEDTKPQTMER
AP-2 complex subunit beta (Homo sapiens), sequence (P63010 whole entry, looked up, the tested form may be a part, one chain of several): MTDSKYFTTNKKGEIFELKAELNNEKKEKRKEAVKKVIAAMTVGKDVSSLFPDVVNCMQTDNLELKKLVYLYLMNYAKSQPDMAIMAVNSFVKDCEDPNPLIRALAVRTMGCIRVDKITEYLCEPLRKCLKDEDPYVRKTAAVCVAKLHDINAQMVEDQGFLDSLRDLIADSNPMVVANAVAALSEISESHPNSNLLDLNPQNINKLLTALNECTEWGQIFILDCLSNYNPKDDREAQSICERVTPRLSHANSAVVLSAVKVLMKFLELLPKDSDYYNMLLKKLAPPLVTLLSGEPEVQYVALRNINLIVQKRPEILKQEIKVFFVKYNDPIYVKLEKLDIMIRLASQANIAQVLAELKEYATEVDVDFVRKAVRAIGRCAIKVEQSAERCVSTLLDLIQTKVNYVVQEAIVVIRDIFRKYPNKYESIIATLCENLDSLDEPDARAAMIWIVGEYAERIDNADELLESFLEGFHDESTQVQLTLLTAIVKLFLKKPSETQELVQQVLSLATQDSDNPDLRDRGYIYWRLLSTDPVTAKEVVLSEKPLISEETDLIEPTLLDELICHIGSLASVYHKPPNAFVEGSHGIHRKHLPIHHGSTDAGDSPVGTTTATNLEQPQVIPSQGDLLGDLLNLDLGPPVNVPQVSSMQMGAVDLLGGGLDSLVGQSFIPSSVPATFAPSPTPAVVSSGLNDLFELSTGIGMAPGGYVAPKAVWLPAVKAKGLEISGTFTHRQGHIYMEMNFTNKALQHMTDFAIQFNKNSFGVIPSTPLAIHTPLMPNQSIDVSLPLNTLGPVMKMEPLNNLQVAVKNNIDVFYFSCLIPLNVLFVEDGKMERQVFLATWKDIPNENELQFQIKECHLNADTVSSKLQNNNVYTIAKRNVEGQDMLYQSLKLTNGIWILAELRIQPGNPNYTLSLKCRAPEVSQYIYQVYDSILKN
Integrin beta-1 (Homo sapiens) + Integrin alpha-4 (Homo sapiens), sequence (P05556 whole entry, looked up): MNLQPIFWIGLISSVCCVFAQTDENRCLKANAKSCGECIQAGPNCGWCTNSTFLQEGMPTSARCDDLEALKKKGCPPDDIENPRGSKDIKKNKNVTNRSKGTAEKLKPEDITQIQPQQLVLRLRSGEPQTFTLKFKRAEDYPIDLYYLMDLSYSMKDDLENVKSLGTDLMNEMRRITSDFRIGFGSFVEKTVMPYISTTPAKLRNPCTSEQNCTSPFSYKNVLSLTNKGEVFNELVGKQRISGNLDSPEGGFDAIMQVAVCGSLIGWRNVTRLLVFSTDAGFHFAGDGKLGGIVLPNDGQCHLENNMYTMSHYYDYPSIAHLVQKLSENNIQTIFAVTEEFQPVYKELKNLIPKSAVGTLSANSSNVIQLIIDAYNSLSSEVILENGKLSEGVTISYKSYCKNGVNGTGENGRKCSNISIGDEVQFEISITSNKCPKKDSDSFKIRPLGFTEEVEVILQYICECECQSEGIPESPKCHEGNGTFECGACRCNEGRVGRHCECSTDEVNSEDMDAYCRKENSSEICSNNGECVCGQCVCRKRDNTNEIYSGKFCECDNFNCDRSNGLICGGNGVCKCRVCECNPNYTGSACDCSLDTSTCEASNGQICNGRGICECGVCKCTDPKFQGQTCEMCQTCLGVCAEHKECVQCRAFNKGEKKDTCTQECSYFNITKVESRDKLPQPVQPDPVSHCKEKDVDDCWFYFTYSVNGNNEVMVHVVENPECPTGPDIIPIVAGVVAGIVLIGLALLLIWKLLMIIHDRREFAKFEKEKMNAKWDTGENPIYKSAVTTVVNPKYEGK
Integrin beta-1 (Homo sapiens) + Integrin alpha-4 (Homo sapiens), sequence (P13612 whole entry, looked up): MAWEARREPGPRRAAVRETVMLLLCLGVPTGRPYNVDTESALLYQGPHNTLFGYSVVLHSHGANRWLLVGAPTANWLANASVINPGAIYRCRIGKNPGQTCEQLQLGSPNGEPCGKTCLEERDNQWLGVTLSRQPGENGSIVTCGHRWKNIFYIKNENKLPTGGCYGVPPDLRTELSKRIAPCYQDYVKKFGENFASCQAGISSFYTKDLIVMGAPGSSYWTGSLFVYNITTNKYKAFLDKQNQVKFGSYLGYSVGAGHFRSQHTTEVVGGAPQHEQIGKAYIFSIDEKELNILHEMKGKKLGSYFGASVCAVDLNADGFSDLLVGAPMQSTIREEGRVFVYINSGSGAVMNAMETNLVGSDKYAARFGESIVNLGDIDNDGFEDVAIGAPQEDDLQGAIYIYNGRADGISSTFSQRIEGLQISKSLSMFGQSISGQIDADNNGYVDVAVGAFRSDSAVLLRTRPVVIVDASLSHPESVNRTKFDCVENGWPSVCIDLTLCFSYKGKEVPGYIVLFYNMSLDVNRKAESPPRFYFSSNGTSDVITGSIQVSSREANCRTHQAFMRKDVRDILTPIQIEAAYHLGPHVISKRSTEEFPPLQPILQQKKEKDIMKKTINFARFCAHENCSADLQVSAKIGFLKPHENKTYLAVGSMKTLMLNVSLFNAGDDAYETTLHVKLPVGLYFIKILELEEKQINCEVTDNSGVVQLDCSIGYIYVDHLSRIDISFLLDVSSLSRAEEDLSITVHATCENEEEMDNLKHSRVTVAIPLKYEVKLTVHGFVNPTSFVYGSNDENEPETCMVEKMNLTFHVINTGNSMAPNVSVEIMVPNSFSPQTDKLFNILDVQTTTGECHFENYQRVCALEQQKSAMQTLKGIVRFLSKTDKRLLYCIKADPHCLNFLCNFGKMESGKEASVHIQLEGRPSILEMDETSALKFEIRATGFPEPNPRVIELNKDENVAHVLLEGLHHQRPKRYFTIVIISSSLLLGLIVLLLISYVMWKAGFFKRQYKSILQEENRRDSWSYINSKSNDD
Beta-adrenergic receptor kinase 1 (Homo sapiens), sequence (P25098 whole entry, looked up): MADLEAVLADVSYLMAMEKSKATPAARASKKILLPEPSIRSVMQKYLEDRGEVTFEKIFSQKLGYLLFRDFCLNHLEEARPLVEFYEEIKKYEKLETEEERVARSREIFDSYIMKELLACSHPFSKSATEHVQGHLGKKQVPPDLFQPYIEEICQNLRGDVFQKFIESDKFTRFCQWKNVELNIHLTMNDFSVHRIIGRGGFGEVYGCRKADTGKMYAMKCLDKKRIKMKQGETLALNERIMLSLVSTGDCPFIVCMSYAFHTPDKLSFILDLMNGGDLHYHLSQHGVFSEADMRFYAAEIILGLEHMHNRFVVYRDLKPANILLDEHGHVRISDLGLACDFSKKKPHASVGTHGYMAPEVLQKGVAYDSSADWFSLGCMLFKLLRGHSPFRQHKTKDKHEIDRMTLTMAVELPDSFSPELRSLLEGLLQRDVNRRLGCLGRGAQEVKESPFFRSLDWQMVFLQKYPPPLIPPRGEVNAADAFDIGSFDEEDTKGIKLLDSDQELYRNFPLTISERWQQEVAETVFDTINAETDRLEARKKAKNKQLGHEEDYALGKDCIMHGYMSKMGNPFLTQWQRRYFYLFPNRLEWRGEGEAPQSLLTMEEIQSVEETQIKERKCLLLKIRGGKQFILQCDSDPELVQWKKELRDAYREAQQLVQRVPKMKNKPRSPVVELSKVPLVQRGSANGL

Cc1cc(C)c2c(CCl)cc(=O)oc2c1
active: response [11] 63.9%
inactive: percent of DMSO control GFP [1] 98.7% | percent response of DMSO control [2] 107% | GFP response vs DMSO [3] 127% | GFP response, % of DMSO [4] 115% | vesicle binding response [5] 174% | inhibition [6] 33.8% | superoxide response (% of plate) [7] 93% | aptamer binding inhibition [8] -2% | response [9] -0.73% | inhibition [10] 2.3% | binding (% of control) [12] 96.2% | efflux inhibition (fraction of control) [13] 0.08 | inhibition [14] 4% | differentiation response [15] 4.86%
60.3%: double positive events [5]

CCCCC[C@H](O)/C=C/[C@@H]1[C@@H](C/C=C\CCCC(=O)OC)[C@@H](O)C[C@H]1O
inactive: percent of DMSO control GFP [1] 97.4% | GFP response vs DMSO [16] 127% | percent response of DMSO control [2] 99.2% | vesicle binding response [5] 157% | inhibition [6] -30.4% | superoxide response (% of plate) [7] 171% | aptamer binding inhibition [8] 12% | response [9] 4.64% | inhibition [10] -11.2% | response [11] -0.57% | binding (% of control) [12] 116% | efflux inhibition (fraction of control) [13] 0.05 | inhibition [14] 13% | differentiation response [15] 2.46%
59.2%: double positive events [5]

O=P(O)(O)CP(=O)(O)O
61.8%: double positive events [5]
inactive: percent of DMSO control GFP [1] 91.9% | percent response of DMSO control [2] 90.5% | GFP response vs DMSO [3] 123% | GFP response, % of DMSO [4] 122% | vesicle binding response [5] 178% | inhibition [6] 22.7% | superoxide response (% of plate) [7] 93% | aptamer binding inhibition [8] 0% | response [9] -17.7% | inhibition [10] -22.1% | response [11] -0.51% | binding (% of control) [12] 101% | efflux inhibition (fraction of control) [13] 0 | inhibition [14] -3% | differentiation response [15] 28.5%

Cc1cccc(C)c1NS(=O)(=O)c1ccc(NC(=O)c2ccc(Cl)c([N+](=O)[O-])c2)cc1
62.8%: double positive events [5]
inactive: percent of DMSO control GFP [1] 97.7% | GFP response vs DMSO [16] 110% | percent response of DMSO control [2] 116% | GFP response vs DMSO [3] 72.6% | vesicle binding response [5] 163% | inhibition [6] 9.37% | superoxide response (% of plate) [7] 103% | aptamer binding inhibition [8] 0% | response [9] -4.38% | inhibition [10] 4.81% | response [11] 13% | binding (% of control) [12] 100% | efflux inhibition (fraction of control) [13] -0.2 | inhibition [14] 9% | differentiation response [15] 13.1%

Cc1ccccc1NC(=O)C1c2ccccc2Oc2ccccc21
inactive: percent of DMSO control GFP [1] 96.1% | GFP response vs DMSO [16] 120% | percent response of DMSO control [2] 110% | GFP response vs DMSO [3] 77.6% | vesicle binding response [5] 217% | inhibition [6] 4.52% | superoxide response (% of plate) [7] 86.5% | aptamer binding inhibition [8] 2% | response [9] -5.21% | inhibition [10] -0.97% | response [11] -0.9% | binding (% of control) [12] 105% | efflux inhibition (fraction of control) [13] 0.16 | inhibition [14] 12% | differentiation response [15] -4.09%
65.5%: double positive events [5]

CC1CCCc2sc3ncn(N)c(=N)c3c21 (configuration not stated)
62.2%: double positive events [5]
inactive: percent of DMSO control GFP [1] 103% | percent response of DMSO control [2] 105% | GFP response, % of DMSO [4] 87.1% | vesicle binding response [5] 246% | inhibition [6] -3.16% | superoxide response (% of plate) [7] 94.2% | aptamer binding inhibition [8] 4% | response [9] 31.1% | inhibition [10] -3.27% | response [11] 3.56% | binding (% of control) [12] 98.2% | efflux inhibition (fraction of control) [13] -0.24 | inhibition [14] 7% | differentiation response [15] -4%

C[C@]12C=CC(=O)C=C1CCC1C3CC[C@](O)(C(=O)CO)[C@@]3(C)CC3OC312 (some centres not stated)
76.1%: double positive events [5]
active: inhibition [14] 113%
inactive: percent of DMSO control GFP [1] 102% | percent response of DMSO control [2] 95.8% | GFP response vs DMSO [3] 85.4% | GFP response, % of DMSO [4] 101% | vesicle binding response [5] 298% | inhibition [6] 5.03% | superoxide response (% of plate) [7] 87.7% | aptamer binding inhibition [8] 2% | response [9] 2.49% | inhibition [10] -1.32% | response [11] -0.61% | binding (% of control) [12] 102% | efflux inhibition (fraction of control) [13] 0.22 | differentiation response [15] -13.6%

Cc1ccc(S(=O)(=O)Nc2ccc(S(=O)(=O)Nc3cc(C)nc(C)n3)cc2)cc1
76%: double positive events [5]
inactive: percent of DMSO control GFP [1] 91.1% | GFP response vs DMSO [16] 120% | percent response of DMSO control [2] 108% | GFP response vs DMSO [3] 78.1% | vesicle binding response [5] 256% | inhibition [6] 23.9% | superoxide response (% of plate) [7] 89.7% | aptamer binding inhibition [8] 0% | response [9] 1.77% | inhibition [10] -0.21% | response [11] 15% | binding (% of control) [12] 101% | efflux inhibition (fraction of control) [13] -0.35 | inhibition [14] 6% | differentiation response [15] 26.2%

Nc1c2c(nc3ccccc13)CCCC2
inactive: percent of DMSO control GFP [1] 89.5% | GFP response vs DMSO [16] 112% | percent response of DMSO control [2] 99.2% | GFP response vs DMSO [3] 69.9% | vesicle binding response [5] 258% | inhibition [6] 1.61% | superoxide response (% of plate) [7] 105% | aptamer binding inhibition [8] 2% | response [9] -14.3% | inhibition [10] 3.69% | response [11] 7.21% | binding (% of control) [12] 104% | efflux inhibition (fraction of control) [13] 0.05 | inhibition [14] 11% | differentiation response [15] -5.73%
68.9%: double positive events [5]

O=C(O)CSC1CC(=O)N(c2ccc(Cl)c(Cl)c2)C1=O (configuration not stated)
inactive: GFP response vs DMSO [17] 97.8% | GFP response relative to DMSO [18] 108% | GFP response vs DMSO [19] 101% | GFP response, % of DMSO [20] 100%
100%: GFP response, % of DMSO [20, 22]
113%: GFP response relative to DMSO [18, 23]
99.3%: GFP response, % of DMSO [20, 21]
107%: GFP response relative to DMSO [18, 24]
97.8%: GFP response vs DMSO [17, 21]
97.5%: GFP response vs DMSO [17, 22]

OC1(c2ccc(F)cc2)CSC(=Nc2cccnc2)N1Cc1ccco1 (configuration not stated)
106%: GFP response, % of DMSO [20, 21]
inactive: GFP response vs DMSO [17] 98% | GFP response relative to DMSO [18] 102% | GFP response vs DMSO [19] 110% | GFP response, % of DMSO [20] 108%
99.7%: GFP response relative to DMSO [18, 23]
99.6%: GFP response vs DMSO [17, 21]
104%: GFP response relative to DMSO [18, 24]
108%: GFP response, % of DMSO [20, 22]
98.7%: GFP response vs DMSO [17, 22]

Cc1cc(-n2nc(C)cc2C)n2ncc(-c3ccccc3)c2n1
96.2%: GFP response relative to DMSO [18, 24]
inactive: GFP response vs DMSO [17] 105% | GFP response relative to DMSO [18] 95.7% | GFP response vs DMSO [19] 103% | GFP response, % of DMSO [20] 97.3%
98.1%: GFP response, % of DMSO [20, 22]
95.9%: GFP response relative to DMSO [18, 23]
101%: GFP response vs DMSO [17, 21]
95.6%: GFP response, % of DMSO [20, 21]
106%: GFP response vs DMSO [17, 22]
